The nature of test [1]: qHTS for Inhibitors of the Functional Ribonucleoprotein Complex (vRNP) of Lassa (LASV) Arenavirus: LASV Primary Screen - GLuc reporter signal (AID 1347082; calls by dose curve; tested in HEK293 reporter line; further: on the % scale 0 is the no-effect control and ±100 the full control effect; nearly all actives have a fitted effect of over 60% in size). Background: Quantitative high-throughput screening tests each substance at several concentrations.
Test [2] is described as follows: qHTS for Inhibitors of the Functional Ribonucleoprotein Complex (vRNP) of Lassa (LASV) Arenavirus: Viability assay - alamar blue signal for LASV Primary Screen (AID 1347083; calls by dose curve; tested in HEK293 reporter line; further: on the % scale 0 is the no-effect control and ±100 the full control effect; nearly all actives have a fitted effect of over 80% in size).
A short description of test [3]: qHTS for Inhibitors of the Functional Ribonucleoprotein Complex (vRNP) of Lymphocytic Choriomeningitis Arenaviruses (LCMV): Viability assay - alamar blue signal for LCMV Primary Screen (AID 1347085; calls by dose curve; tested in HEK293 reporter line; further: on the % scale 0 is the no-effect control and ±100 the full control effect; nearly all actives have a fitted effect of over 80% in size).
For test [4], the target named is Nucleoprotein (Lymphocytic choriomeningitis virus (strain Armstrong)) (UniProt P09992). Description: qHTS for Inhibitors of the Functional Ribonucleoprotein Complex (vRNP) of Lymphocytic Choriomeningitis Arenaviruses (LCMV): LCMV Primary Screen - GLuc reporter signal (AID 1347086). Further: on the % scale 0 is the no-effect control and ±100 the full control effect; nearly all actives have a fitted effect of over 70% in size.
Sequence of Nucleoprotein (Lymphocytic choriomeningitis virus (strain Armstrong)) (P09992 whole entry, looked up): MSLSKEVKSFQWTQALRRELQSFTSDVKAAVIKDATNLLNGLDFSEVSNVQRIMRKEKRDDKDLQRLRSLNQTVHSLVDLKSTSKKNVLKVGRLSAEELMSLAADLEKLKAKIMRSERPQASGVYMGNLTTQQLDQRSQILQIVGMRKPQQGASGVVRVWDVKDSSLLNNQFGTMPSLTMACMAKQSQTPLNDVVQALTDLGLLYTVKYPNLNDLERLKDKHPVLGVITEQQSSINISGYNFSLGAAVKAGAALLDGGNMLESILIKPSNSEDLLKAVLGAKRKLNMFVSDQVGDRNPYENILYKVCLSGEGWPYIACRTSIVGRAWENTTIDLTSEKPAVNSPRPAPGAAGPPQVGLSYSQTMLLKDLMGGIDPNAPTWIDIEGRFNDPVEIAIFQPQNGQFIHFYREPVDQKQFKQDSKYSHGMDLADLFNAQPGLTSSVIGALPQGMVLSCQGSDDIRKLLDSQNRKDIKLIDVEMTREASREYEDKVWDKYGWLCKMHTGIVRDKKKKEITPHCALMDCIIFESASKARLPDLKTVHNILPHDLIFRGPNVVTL
A short description of test [5]: Primary qHTS for inhibitors of SARS-S pseudo-typed particle cell entry (AID 1479145). Further: on the % scale 0 is the no-effect control and ±100 the full control effect; nearly all actives have a fitted effect of over 45% in size.
The nature of test [6]: Primary qHTS for Huh7 cytotoxicity: counterscreen for inhibitors of MERS-S pseudotyped particle cell entry (AID 1479147). As to conditions: outcome: dose series up to 57.1 µM unless noted.
The nature of test [7]: Primary qHTS for inhibitors of MERS-S pseudo-typed particle cell entry (AID 1479149). Further: nearly all actives have a fitted effect of over 60% in size.
Test [8] can be described thus: Primary qHTS for Vero E6 cytotoxicity: counterscreen for inhibitors of SARS-S pseudo-typed particle cell entry (AID 1479150). As to conditions: outcome: dose series up to 57.1 µM unless noted.
A short description of test [9]: Cytotoxicity counterscreen for inhibitors of SARS-CoV-2 cell entry (AID 1645845). Further: nearly all actives have a fitted effect of over 50% in size. The essentials:
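ATP-content luminescence (ATPLite 1step, 15 min RT) read after 48 h compound exposure of Expi293F cells stably expressing human ACE2; normalized to cells-only wells and media-only wells.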
(In general: Counterscreens check selectivity or assay interference.)

A short description of test [10]: Primary qHTS to identify inhibitors of SARS-CoV-2 cell entry (AID 1645846). Further: nearly all actives have a fitted effect of over 45% in size. Conditions: activity change, negative = inhibition: at 57.1 µM (top of the series) unless noted. The gist of the method:
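Inhibition of spike-mediated entry was scored in human ACE2-transfected Expi293F cells. Particles were MLV-pseudotyped with Wuhan-Hu-1 S carrying a 19-aa C-terminal deletion; signal was luciferase after two days, scaled between spike PP and fusion-protein-free PP.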

Test [11] addresses Nuclear receptor subfamily 1 group I member 3 (Homo sapiens) (UniProt Q14994). Kind of test: Primary qHTS for antagonist of constitutive androstane receptor (CAR) against the NCATS DSHEA and TCM libraries (AID 1794836; active means well fitted curve in the direction sought with a large enough effect;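 further: HepG2 cells stably expressing hCAR with CYP2B6 luciferase reporter stimulated by CITCO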). The essentials: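 Antagonist mode: CAR reporter luminescence (ONE-Glo) in HepG2-CYP2B6-hCAR cells stimulated with 48 uM CITCO (final) over 24 h at 37 C, compounds titrated; viability read first by CellTiter-Fluor fluorescence.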

Test [12] is described as follows: KB-8-5-11 P-gp reporter qHTS against the NCATS DSHEA and TCM libraries (AID 1919977; active means well fitted curve in the direction sought with a large enough effect; further: 0% is about no effect). The essentials:
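KB-8-5-11, 500 cells/well, DMEM/10% FBS without colchicine; 4 h attach; cpd titrations, 72 h, 37C/5% CO2; CellTiter-Glo, 30 min RT, luminescence.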

Inconclusive results are not listed. Activity calls are given as the source filed them. Unless noted, the call rests on the fitted dose curve.

Sequence of Nuclear receptor subfamily 1 group I member 3 (Homo sapiens) (Q14994 whole entry, looked up): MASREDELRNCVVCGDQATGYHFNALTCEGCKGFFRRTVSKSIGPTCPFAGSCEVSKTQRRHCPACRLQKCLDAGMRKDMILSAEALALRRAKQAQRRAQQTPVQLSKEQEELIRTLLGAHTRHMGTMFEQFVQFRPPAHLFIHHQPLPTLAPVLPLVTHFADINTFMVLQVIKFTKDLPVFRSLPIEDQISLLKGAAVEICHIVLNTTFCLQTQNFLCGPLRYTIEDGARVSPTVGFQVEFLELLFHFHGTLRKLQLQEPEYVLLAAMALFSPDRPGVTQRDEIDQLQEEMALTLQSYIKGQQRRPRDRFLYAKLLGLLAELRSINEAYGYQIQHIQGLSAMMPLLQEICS

As for `CCCCCCCCCCCC(=O)OCC(O)CO` (stereo unspecified), the Potency entry in test [1], in [2], in test [3], in test [4], in test [5] and in test [7] was “inactive” in each case. In addition, the Potency entry in [9], in test [10] and in test [11] was “inactive” throughout. In addition, the outcome in [6], in [8] and in test [12] was inactive.
Consider `O=C1c2c(O)cccc2[C@@H]([C@@H]2O[C@H](CO)[C@@H](O)[C@H](O)[C@H]2O)c2cc(CO)cc(O)c21`, for which the Potency entry in [1], in test [2], in test [3], in test [4], in test [7] and in [9] was “inactive” throughout. The outcome in test [6], in test [8] and in test [12] was inactive. In [10], the activity change, negative = inhibition is -0.84%.
Take `CC(=O)O[C@H]1Cc2ccccc2N(C(N)=O)c2ccccc21`: the Potency entry in [1], in [2], in [3], in test [4], in test [7] and in test [9] was “inactive” throughout. Moreover, the call in [6] and in test [8] was inactive. Further, in test [10], the activity change, negative = inhibition was -29.9%.

The values above are taken from PubChem BioAssay (NCATS).
